GDH-TPI counter-1 = GDH-TPI coupling enzyme inhibitors, primary screen, artefact control for M. tuberculosis FBA inhibitor project, biochemical, absorbance, full deck | GDH-TPI coupled enzyme counterscreen, NADH absorbance | actives 1.2% (n = 360,000) | inhibition, % at 4.8 µM; in the data active means inhibition above about 30%;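 further: 0% = DMSO wells and 100% = wells lacking the enzyme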
Rv3671c protease = Rv3671c serine protease inhibitors, primary screen, biochemical, fluorescence polarization, M. tuberculosis H37Rv; P9WHR9; inhibition, % at 5.96 µM; actives 0.048% (n = 320,000); in the data active means inhibition above about 38%;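 further: extracellular domain of Rv3671c used as enzyme; 0% = enzyme with DMSO and 100% = no enzyme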
Target sequence (P9WHR9 whole entry, looked up, the tested form may be a part): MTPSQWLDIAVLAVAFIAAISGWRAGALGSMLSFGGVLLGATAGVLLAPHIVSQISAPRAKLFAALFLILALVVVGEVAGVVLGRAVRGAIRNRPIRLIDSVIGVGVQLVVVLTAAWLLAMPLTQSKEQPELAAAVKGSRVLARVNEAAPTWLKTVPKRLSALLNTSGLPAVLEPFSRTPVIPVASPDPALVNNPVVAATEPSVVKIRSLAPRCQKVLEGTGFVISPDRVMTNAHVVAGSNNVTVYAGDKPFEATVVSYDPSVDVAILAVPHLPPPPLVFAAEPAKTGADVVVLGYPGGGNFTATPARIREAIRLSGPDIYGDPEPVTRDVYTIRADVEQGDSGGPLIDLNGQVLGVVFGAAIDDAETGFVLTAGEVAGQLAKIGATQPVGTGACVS
Mtb FBA inh = Mtb FBA enzyme inhibitors, primary screen, biochemical, fluorescence, strain H37Rv. Fructose-bisphosphate aldolase (Mycobacterium tuberculosis (strain ATCC 25618 / H37Rv)), …. purified M. tuberculosis FBA, fluorescence read-out. inhibition, % at 1 µM. actives 2.3% (n = 360,000). AID 588726, 2011;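 further: 0% = vehicle and 100% = reference inhibitor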
FadD28 FP inh = inhibitors of FadD28 bisubstrate probe binding, primary screen, biochemical, fluorescence polarization, single point. Mycobacterium tuberculosis FadD28 fatty-acid-AMP ligase. inhibition, % at 12.5 µM. actives 0.22% (n = 360,000). AID 588549, 2011; in the data active means inhibition above about 8.5%, passing the limit was not always enough
Mtb BioA inh = M. tuberculosis BioA enzyme inhibitors, primary screen, biochemical, plate reader, single point, HTS. purified M. tuberculosis BioA enzyme. actives 0.096% (n = 360,000). inhibition, % at 9.99 µM. AID 602481, 2012. 7,8-diaminopelargonic acid synthase BioA (Mycobacterium tuberculosis); in the data active means inhibition above about 40%
Mtb FBA confirm = M. tuberculosis aldolase blockers, biochemical, fluorescence, strain H37Rv, confirmation; purified M. tuberculosis FBA, fluorescence read-out; shares compounds with Mtb FBA inh; inhibition, % at 1 µM; actives 78% (n = 5,600);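 further: 0% = vehicle wells and 100% = reference inhibitor wells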
GDH-TPI counter-2 = GDH-TPI coupling enzyme inhibitors, artefact control for M. tuberculosis FBA inhibitor project, biochemical, fluorescence, high throughput; GDH-TPI coupled enzyme counterscreen; inhibition, % at 1 µM; actives 81% (n = 5,600); shares compounds with Mtb FBA inh; AID 652141, 2013; in the data active means inhibition above about 10%
The depositor's hits bear a star; · = not tested or not shown; + = active, no number. Sampled rows, rich in hits. Any-hit rate of the full collection: about 3%. Unless noted, no stated cut-off is given here; in the data, active means inhibition above about 27%; inactive means the rest.

SMILES	GDH-TPI counter-1	Rv3671c protease	Mtb FBA inh	FadD28 FP inh	Mtb BioA inh	Mtb FBA confirm	GDH-TPI counter-2
COc1ccc(-c2nc(C#N)c(NCCc3ccccc3)o2)cc1OC	20	-1	102*	-1	0	+	+
Nc1cc(Cl)ccc1C(=O)OCC(=O)N1CCCC1	5	8	59*	-2	0	93*	84*
CCOc1ccc2oc(C(=O)OCC(=O)NC3CC3)c(C)c2c1	3	5	40*	-3	-1	62*	47*
Cc1ccc(S(=O)(=O)N2CN(CC3CCCO3)c3nc4ccccc4nc32)c(C)c1 (stereo unspecified)	6	5	8	-1	-1	·	·
CO[C@@H]1CN(C)C(=O)c2ccc(NC(=O)c3cccc(F)c3)cc2OC[C@H](C)N(CC2CC2)C[C@@H]1C	·	·	·	·	1	·	·
O=C(C[C@H]1C=C[C@H](NC(=O)c2cccc(F)c2)[C@H](CO)O1)Nc1nccs1	·	·	·	·	0	·	·
COc1ccc(Nc2oc(-c3ccccc3F)nc2C#N)cc1	22	5	2	1	·	·	·
Cc1ccc2nc(-c3ccco3)c(Cc3ccccc3)n2c1	·	·	36*	-2	-4	181*	108*
Cc1cccn2c(=O)c3cc(C(=O)NCCCN4CCCC4=O)n(C)c3nc12	25	-13	108*	-2	0	1	-6
COc1ccc2oc(C(=O)OCC(=O)NC(C)c3ccccc3)c(C)c2c1 (stereo unspecified)	-1	-5	39*	-4	0	127*	85*
CCN(CC)CCN(Cc1cc2cc3c(cc2[nH]c1=O)OCCO3)C(=S)NCCOC	25	·	23	0	-1	·	·
CC(C)NC(=O)N[C@H]1C=C[C@H](CC(=O)O)O[C@H]1CO	·	·	·	·	-2	·	·
COc1ccc2[nH]c(=O)c(-c3nnn(-c4ccccc4)n3)cc2c1	9	-6	34*	-2	0	176*	128*
Clc1ccccc1-c1cccc2nccn12	-5	·	35*	0	2	0	-5
COc1ccc(-c2nc(CC(=O)O)cs2)cc1OC	·	-2	·	·	·	·	·
COc1ccc2c(CC(=O)N[C@@H](Cc3ccccc3)C(=O)O)cc(=O)oc2c1	18	-6	101*	0	1	100*	86*
Cc1cc(-c2ccccc2)nc2oc(C(=O)NN)c(N)c12	9	7	39*	-2	0	55*	44*
CCOc1ccc(-c2cn3ccccc3n2)cc1	4	7	44*	0	·	116*	69*
CC1(C)CC(=O)c2cc(OCC(=O)N3CCCCCC3)ccc2O1	0	0	46*	-3	-1	88*	95*
CCOC(=O)N1CCC2(CC1)CC(=O)c1cc(O)ccc1O2	12	1	2	-2	0	·	·
COc1cc(/C=N/Nc2nc(C)cc(C)n2)cc(OC)c1OC	18	-2	1	-1	-1	·	·
COc1ccccc1S(=O)(=O)N[C@@H]1CC[C@@H](CCNC(=O)C2CCCCC2)O[C@H]1CO	·	·	·	·	-3	·	·
COc1ccc(CCNC(=O)c2cc3c(=O)n4ccccc4nc3n(C3CCCCC3)c2=N)cc1OC	-5	-8	2	-6	-2	·	·
O=C(C[C@@H]1CC[C@H](NC(=O)c2ccccn2)[C@@H](CO)O1)NCc1cc(F)cc(F)c1	·	·	·	·	0	·	·
CCCc1cc(=O)oc2cc(C)cc(OCC(=O)NCCCn3ccnc3)c12	8	-8	57*	-2	1	88*	65*
COc1ccc(N2C(=O)c3ccccc3NC2c2ccc(OC)c(COc3ccccn3)c2)cc1 (stereo unspecified)	15	6	14	-3	·	·	·
CC(OC(=O)c1ccccc1NCc1ccco1)C(=O)Nc1ncc(Cl)cc1Cl (stereo unspecified)	-5	-2	57*	-4	-1	9	-7
